PubChem BioAssay (NCATS)
Records with an inconclusive call do not appear. Active and inactive are the calls of the source. Unless noted, calls come from the whole dose curve; as a rule, active = well fitted curve in the direction sought with a large enough effect; inconclusive = small, poorly fitted or top-dose-only effect, or another doubt; inactive = no such curve, though single readings can be large; an effect the other way counts as inactive or inconclusive.

How the values were obtained:
[1] = target: Cytochrome P450 1A2 (Homo sapiens) (UniProt P05177); assay: p450-cyp1a2 (AID 410; calls by dose curve; note: potency is the fitted concentration of half-maximal effect;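 for activity change, negative = inhibition: -100% = full effect of reference inhibitor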)
Cytochrome P450 1A2 (Homo sapiens), sequence (P05177 whole entry, looked up): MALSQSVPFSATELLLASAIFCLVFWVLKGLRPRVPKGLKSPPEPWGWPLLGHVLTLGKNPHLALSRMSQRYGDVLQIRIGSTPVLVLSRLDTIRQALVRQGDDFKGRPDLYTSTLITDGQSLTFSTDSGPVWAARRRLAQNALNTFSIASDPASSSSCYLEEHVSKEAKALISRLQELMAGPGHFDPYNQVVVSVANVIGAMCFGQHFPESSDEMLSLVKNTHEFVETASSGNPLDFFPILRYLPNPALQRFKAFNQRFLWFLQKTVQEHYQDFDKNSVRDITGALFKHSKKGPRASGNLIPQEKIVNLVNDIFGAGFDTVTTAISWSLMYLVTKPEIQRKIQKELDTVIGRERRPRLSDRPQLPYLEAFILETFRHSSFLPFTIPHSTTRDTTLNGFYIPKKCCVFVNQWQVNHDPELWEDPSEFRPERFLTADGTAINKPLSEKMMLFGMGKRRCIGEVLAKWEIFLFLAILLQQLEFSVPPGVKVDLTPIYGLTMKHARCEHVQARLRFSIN
Procedure, shortened: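 Read-out is luminescence from luciferin produced by CYP1A2 demethylation of Luciferin-ME (100uM, at Km). Detection reagent stopped the 60 min NADPH-dependent reaction; signals were normalized to 57 uM furafylline.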

[2] = target: Glucocorticoid receptor (Homo sapiens) (UniProt P04150); assay: GR-GFP Redistribution (AID 450;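 active = compounds whose dose series gives a full or clear partial fitted curve of increased nuclear translocation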; note: potency is the fitted concentration of half-maximal effect); details: U2OS GR-GFP nuclear translocation, laser cytometry, 2 h
Glucocorticoid receptor (Homo sapiens), sequence (P04150 whole entry, looked up, the tested form may be a part): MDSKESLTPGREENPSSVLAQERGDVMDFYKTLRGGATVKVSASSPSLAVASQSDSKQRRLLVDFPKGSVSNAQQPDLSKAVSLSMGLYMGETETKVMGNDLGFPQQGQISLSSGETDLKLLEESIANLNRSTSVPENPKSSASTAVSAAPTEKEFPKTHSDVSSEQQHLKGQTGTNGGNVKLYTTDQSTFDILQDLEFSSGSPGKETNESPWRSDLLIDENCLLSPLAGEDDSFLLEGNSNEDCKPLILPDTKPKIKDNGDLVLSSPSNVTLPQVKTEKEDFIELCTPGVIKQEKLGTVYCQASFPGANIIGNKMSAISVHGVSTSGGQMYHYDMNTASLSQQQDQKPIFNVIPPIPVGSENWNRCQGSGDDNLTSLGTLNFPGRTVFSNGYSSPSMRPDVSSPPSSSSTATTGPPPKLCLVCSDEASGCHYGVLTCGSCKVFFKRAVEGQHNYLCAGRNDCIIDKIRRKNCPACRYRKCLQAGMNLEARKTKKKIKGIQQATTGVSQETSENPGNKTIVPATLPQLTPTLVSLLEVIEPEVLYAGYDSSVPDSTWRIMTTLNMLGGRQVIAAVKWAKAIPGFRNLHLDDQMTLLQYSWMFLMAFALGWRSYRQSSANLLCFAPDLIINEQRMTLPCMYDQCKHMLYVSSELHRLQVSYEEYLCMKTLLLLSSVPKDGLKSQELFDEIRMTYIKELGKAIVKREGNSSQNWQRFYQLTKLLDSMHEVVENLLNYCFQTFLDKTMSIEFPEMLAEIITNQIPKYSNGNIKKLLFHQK

[3] = target: Glucocorticoid receptor (Homo sapiens) (UniProt P04150); assay: GR-EFC Redistribution (AID 451; calls by dose curve; note: potency is the fitted concentration of half-maximal effect); details: CHO-K1 GR-EFC translocation, beta-gal luminescence, 2 h
Procedure, shortened: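 CHO-K1 cells expressing nuclear EA and GR-ED fragments of b-gal; compounds titrated up to 46 uM final, 2 h at 37 C. GR nuclear translocation read as complemented b-gal luminescence after 1 h RT detection.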

[4] = target: Mitogen-activated protein kinase 10 (Mus musculus) (UniProt Q61831); assay: JNK3 AlphaScreen Assay (AID 530; active = well fitted curve in either direction with a large enough effect, not every such curve was filed as active;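 note: kinase came from lysate of stimulated human HepG2 cells; signal reports phosphorylation of biotinylated GST-cJun 1-79 at Ser73 with 10 µM ATP; % is set by controls: 0 for no effect and ±100 for the full control effect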)
Procedure, shortened: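 HepG2 lysate (IL-1b/TNFa pre-activated) + biotin-GST-cJun 1-79 + anti-pSer73 cJun; cpd titration, 15 min RT; ATP 10 uM start; Tris pH 7.6, MgCl2, DTT, vanadate; beads in EDTA buffer; AlphaScreen.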

[5] = qHTS Assay for Lipid Storage Modulators (AID 1519; calls by dose curve; for activity change, negative = inhibition: % is set by controls: 0 for no effect and ±100 for the full control effect); details: Drosophila S3 cells, BODIPY lipid droplet/cell ratio, laser cytometry, cells loaded with oleic acid; for activity change, negative = inhibition: at 57.5 µM (top of the series)
Procedure, shortened: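 Cells seeded at 5,000 per well were treated with compounds over a concentration series and loaded with oleic acid (400 uM, as added). Lipid droplet fluorescence (488 nm excitation, 500-530 nm channel) was read by laser-scanning cytometry and normalized to 20 uM Triacsin C.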

[6] = target: DNA dC->dU-editing enzyme APOBEC-3G (Homo sapiens) (UniProt Q9HC16); assay: qHTS for inhibitors of Vif-A3G interactions: Validation (AID 588379); note: 0% is about no effect
DNA dC->dU-editing enzyme APOBEC-3G (Homo sapiens), sequence (Q9HC16 whole entry, looked up): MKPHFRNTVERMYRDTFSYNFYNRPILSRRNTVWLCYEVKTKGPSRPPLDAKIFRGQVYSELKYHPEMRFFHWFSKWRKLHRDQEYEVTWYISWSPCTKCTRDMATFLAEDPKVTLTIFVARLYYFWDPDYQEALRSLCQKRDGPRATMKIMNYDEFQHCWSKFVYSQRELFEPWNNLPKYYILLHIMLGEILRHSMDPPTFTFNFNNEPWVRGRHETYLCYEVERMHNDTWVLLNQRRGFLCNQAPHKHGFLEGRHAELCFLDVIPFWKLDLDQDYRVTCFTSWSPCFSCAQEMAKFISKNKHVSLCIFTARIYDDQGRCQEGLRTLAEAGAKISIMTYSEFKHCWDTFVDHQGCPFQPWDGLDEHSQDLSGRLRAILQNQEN
Procedure, shortened: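 Yellow fluorescence (Ex 488, Em 500-530) of Vif-coexpressing HeLa A3G-eYFP cells, scanned by Acumen cytometer, reports blocked A3G degradation. Cells plated at 700/well overnight at 37 deg C before compound addition, then a further overnight compound incubation at 37 deg C.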

[7] = tested on: Zika virus NS2B-NS3 protease; assay: Primary screen GU AMC qHTS for Zika virus inhibitors (AID 1347154);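 note: 0% = no-inhibitor control and -100% = no-enzyme control; nearly all actives have a fitted effect of over 70% in size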
Procedure, shortened: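 Unlinked Zika NS2B hydrophilic domain–NS3 protease complex at 25 nM in 10 mM Tris-HCl pH 8.0, 0.01% Tween 20, with an AMC peptide substrate. Fluorescence change (340/450 nm) over 15 min at room temperature, normalized to controls, fitted to 4-parameter Hill.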

[8] = Primary qHTS for small molecule stabilizers of the endoplasmic reticulum resident proteome: Secreted ER Calcium Modulated Protein (SERCaMP) assay (AID 1508630); note: % is set by controls: 0 for no effect and ±100 for the full control effect
Procedure, shortened: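 The SH-SY5Y reporter protocol was run at 3 concentrations up to 38.3 uM (primary) or 11 concentrations (follow-up): 16 h compound, 100 nM thapsigargin for 4 h, then extracellular luciferase luminescence.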

[9] = target: 3',5'-cyclic-AMP phosphodiesterase 4B (Homo sapiens) (UniProt Q07343); assay: qHTS Assay for Inhibitors of PDE-IV (AID 607; active = well fitted activation curve with a large enough effect in the main read-out, with a control signal flat, not every such curve was filed as active; note: % of control where 0% means no effect)
3',5'-cyclic-AMP phosphodiesterase 4B (Homo sapiens), sequence (Q07343 whole entry, looked up): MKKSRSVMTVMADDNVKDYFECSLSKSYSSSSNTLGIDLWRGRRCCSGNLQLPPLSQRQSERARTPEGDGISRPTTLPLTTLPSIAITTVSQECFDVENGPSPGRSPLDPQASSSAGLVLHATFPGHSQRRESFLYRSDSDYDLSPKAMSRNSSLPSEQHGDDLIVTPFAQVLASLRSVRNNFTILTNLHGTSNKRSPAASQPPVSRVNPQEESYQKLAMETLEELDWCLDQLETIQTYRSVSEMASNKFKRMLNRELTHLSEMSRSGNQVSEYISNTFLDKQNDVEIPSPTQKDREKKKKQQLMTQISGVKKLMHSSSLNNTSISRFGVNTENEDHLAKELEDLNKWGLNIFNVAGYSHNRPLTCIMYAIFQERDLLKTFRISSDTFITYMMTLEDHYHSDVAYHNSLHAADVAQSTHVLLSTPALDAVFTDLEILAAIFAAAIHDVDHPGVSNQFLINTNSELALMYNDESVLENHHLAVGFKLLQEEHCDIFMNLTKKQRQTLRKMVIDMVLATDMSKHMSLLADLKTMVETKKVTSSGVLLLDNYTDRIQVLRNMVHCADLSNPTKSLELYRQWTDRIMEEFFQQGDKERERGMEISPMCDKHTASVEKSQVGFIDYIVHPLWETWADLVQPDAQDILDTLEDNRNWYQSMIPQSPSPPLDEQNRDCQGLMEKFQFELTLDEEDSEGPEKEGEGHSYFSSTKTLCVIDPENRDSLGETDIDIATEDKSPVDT
Procedure, shortened: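 Live HEK293 cells with a modified cyclic nucleotide-gated (CNG) channel report intracellular cAMP via membrane-potential dye fluorescence (ex 535/em 590 nm). Endogenous PDE-IV was targeted. Compounds were tested at up to 22.9 uM final; RO 20-1724 100 uM served as control.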

[10] = target: Ubiquitin carboxyl-terminal hydrolase 1 (Homo sapiens) (UniProt O94782); assay: Inhibitors of USP1/UAF1: Pilot qHTS (AID 504865); note: nearly all actives have a fitted effect of over 35% in size; note: potency is the fitted concentration of half-maximal effect;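 for activity change, negative = inhibition: rhodamine fluorescence freed from ubiquitin-rhodamine substrate followed over time; top concentration of the series differs between compounds; % is set by controls: 0 for no effect and ±100 for the full control effect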
Ubiquitin carboxyl-terminal hydrolase 1 (Homo sapiens), sequence (O94782 whole entry, looked up): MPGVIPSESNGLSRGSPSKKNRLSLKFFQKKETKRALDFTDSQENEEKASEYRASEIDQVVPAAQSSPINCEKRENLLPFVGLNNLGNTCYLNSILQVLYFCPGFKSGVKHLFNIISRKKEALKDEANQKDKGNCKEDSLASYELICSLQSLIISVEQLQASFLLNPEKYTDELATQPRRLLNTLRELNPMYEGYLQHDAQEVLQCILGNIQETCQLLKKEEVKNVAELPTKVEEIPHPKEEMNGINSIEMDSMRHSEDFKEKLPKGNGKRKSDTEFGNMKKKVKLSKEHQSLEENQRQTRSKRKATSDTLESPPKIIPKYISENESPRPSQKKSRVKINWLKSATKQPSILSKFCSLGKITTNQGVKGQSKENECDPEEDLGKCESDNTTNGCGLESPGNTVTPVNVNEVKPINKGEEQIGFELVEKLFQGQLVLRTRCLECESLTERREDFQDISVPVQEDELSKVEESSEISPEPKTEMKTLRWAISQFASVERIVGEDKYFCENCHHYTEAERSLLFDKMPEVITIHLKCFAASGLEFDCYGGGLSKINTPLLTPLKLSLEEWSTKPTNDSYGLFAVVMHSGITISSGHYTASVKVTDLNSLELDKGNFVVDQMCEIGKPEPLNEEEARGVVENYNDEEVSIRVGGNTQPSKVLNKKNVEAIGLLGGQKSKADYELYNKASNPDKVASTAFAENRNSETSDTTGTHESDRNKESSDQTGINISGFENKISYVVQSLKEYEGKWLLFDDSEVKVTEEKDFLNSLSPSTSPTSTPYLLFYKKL
Procedure, shortened: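 1nM USP1/UAF1 + cpd, 15 min RT; start w/ Ub-Rho 150nM final; kinetic FL 480/540 nm, 6 reads q60 s. Buffer 50mM HEPES pH 7.8, 0.5mM EDTA, 1mM TCEP, 0.01% Tween-20, 0.1 mg/ml BSA.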

[11] = measured here: cell count channel max response
[12] = measured here: lipid channel max response

N#Cc1cc2[nH]c(=O)c(=O)[nH]c2cc1[N+](=O)[O-]
12.9%: max response [5, 11]
17.2%: max response [5, 12]
active: Potency [1] 31.6 µM
inactive: Potency [2] > 46 µM | Potency [3] > 46 µM | Potency [4] | activity change, negative = inhibition [5] 2.55% | Potency [6] | Potency [7] | Potency [8]

N[C@@H](CSS(=O)(=O)O)C(=O)O
active: Potency [1] 39.8 µM | Potency [10] 39.8 µM
inactive: Potency [2] > 46 µM | Potency [3] > 46 µM | Potency [9] | activity change, negative = inhibition [5] 3.51% | Potency [6] | Potency [7] | Potency [8]
2.48%: max response [5, 11]
7.41%: max response [5, 12]

N[C@](CC1c2ccccc2Oc2ccccc21)(C(=O)O)[C@@H]1C[C@@H]1C(=O)O
inactive: Potency [2] > 46 µM | Potency [3] > 46 µM | Potency [4] | Potency [9] | activity change, negative = inhibition [5] 5.89% | Potency [10] | Potency [6] | Potency [7] | Potency [8]
active: Potency [1] 31.6 µM
12.4%: max response [5, 11]
20%: max response [5, 12]

N[C@]1(C(=O)O)CCc2cc(P(=O)(O)O)ccc21
inactive: Potency [2] > 46 µM | Potency [3] > 46 µM | Potency [4] | Potency [9] | activity change, negative = inhibition [5] -2.38% | Potency [10] | Potency [6] | Potency [7] | Potency [8]
-7.84%: max response [5, 11]
-8.48%: max response [5, 12]

Nc1nc2c(nc(Br)n2[C@@H]2O[C@H]3COP(=O)(O)O[C@H]3[C@@H]2O)c(=O)[nH]1
inactive: Potency [2] > 46 µM | Potency [3] > 46 µM | activity change, negative = inhibition [5] -3.52% | Potency [10] | Potency [6] | Potency [7] | Potency [8]
-7.98%: max response [5, 12]
-4.09%: max response [5, 11]

CCCCCCCCCCCCCCCC(=O)NC(C)C
-16.6%: max response [5, 12]
-14.5%: max response [5, 11]
inactive: Potency [1] | Potency [2] > 46 µM | Potency [3] > 46 µM | Potency [4] | Potency [9] | activity change, negative = inhibition [5] 0.0182% | Potency [6] | Potency [7] | Potency [8]

Cc1cc([C@](C)(N)C(=O)O)ccc1P(=O)(O)O
16.7%: max response [5, 11]
inactive: Potency [2] > 46 µM | Potency [3] > 46 µM | Potency [4] | Potency [9] | activity change, negative = inhibition [5] -5.09% | Potency [10] | Potency [6] | Potency [7] | Potency [8]
13.5%: max response [5, 12]

CCCn1c(=O)c2[nH]c(-c3ccc(OCC(=O)Nc4ccc(C(C)=O)cc4)cc3)nc2n(CCC)c1=O
inactive: Potency [2] > 46 µM | Potency [3] > 46 µM | Potency [4] | activity change, negative = inhibition [5] 5.04% | Potency [10] | Potency [6] | Potency [7] | Potency [8]
6.38%: max response [5, 11]
10.1%: max response [5, 12]

NC1(C(=O)O)CCC1
-18.5%: max response [5, 11]
-13.7%: max response [5, 12]
inactive: Potency [2] > 46 µM | Potency [3] > 46 µM | Potency [4] | activity change, negative = inhibition [5] 3.54% | Potency [10] | Potency [6] | Potency [7] | Potency [8]
